Source: ChEMBL document CHEMBL1157539, “Thousands of chemical starting points for antimalarial lead identification” (Nature, 2010)

Columns and labels:
Assay type in all cases: functional
Plasmodium falciparum [1] = test: GSK_TCMDC: Inhibition of Plasmodium falciparum 3D7 in whole red blood cells, using parasite LDH activity as an index of growth. Test compounds present at 2uM
Plasmodium falciparum [2] = test: GSK_TCMDC: Inhibition of Plasmodium falciparum Dd2 in whole red blood cells, using parasite LDH activity as an index of growth. Test compounds present at 2uM
HepG2 = test: GSK_TCMDC: Percent inhibition of human HepG2 cell line. Test compounds present at 10uM.

SMILES: COc1ccc(NC(=O)c2cc(-c3ccc(NC(C)=O)cc3)cnc2N)cc1
- Inhibition (Plasmodium falciparum [1]): 98%
- Inhibition (Plasmodium falciparum [2]): 5%
- Inhibition (HepG2): 10%

SMILES: COc1ccc(CCN(C)CCOc2ccc(NC(=O)COc3ccc4sc5ccccc5c(=O)c4c3)cc2)cc1OC
- Inhibition (Plasmodium falciparum [1]): 100%
- Inhibition (Plasmodium falciparum [2]): 91%
- Inhibition (HepG2): 99%

SMILES: Cc1cc(N2CCCC2)nc(Nc2ccc(NC(=O)c3ccc4c(c3)OCO4)cc2)n1
- Inhibition (Plasmodium falciparum [1]): 100%
- Inhibition (Plasmodium falciparum [2]): 67%
- Inhibition (HepG2): 26%

SMILES: Cc1ccc(CN2CCN(Cc3cccc(NC(=O)c4ccc5ccccc5c4)c3)CC2)cc1C.O=C(O)C(F)(F)F
- Inhibition (Plasmodium falciparum [1]): 89%
- Inhibition (Plasmodium falciparum [2]): 23%
- Inhibition (HepG2): 62%

SMILES: Cc1cc(N(CCO)CCCN2CCCCC2)nc(Nc2ccc(Cl)cc2)n1.Cl
- Inhibition (Plasmodium falciparum [1]): 100%
- Inhibition (Plasmodium falciparum [2]): 18%
- Inhibition (HepG2): 12%

SMILES: COc1ccc(C(O)CNC(C)CCc2ccc(F)cc2)cc1C(F)(F)F.Cl (centres undefined)
- Inhibition (Plasmodium falciparum [1]): 99%
- Inhibition (Plasmodium falciparum [2]): 98%
- Inhibition (HepG2): 92%

SMILES: CN1CCN(CC(O)CNC(=O)Nc2ccc(Br)cc2)CC1.O=C(O)C(F)(F)F (centres undefined)
- Inhibition (Plasmodium falciparum [1]): 100%
- Inhibition (Plasmodium falciparum [2]): 100%
- Inhibition (HepG2): 5%

SMILES: Cc1ccccc1C1CCN(C2CCC(NC(=O)/C=C/c3ccc(C(F)(F)F)cc3F)CC2)CC1 (centres undefined)
- Inhibition (Plasmodium falciparum [1]): 99%
- Inhibition (Plasmodium falciparum [2]): 58%
- Inhibition (HepG2): 72%

SMILES: Cc1ccc(Nc2nc(C)cc(N3CCN(CCc4ccccc4)CC3)n2)cc1
- Inhibition (Plasmodium falciparum [1]): 93%
- Inhibition (Plasmodium falciparum [2]): 6%
- Inhibition (HepG2): 6%

SMILES: CNCc1cccc2nc(-c3csc(Cc4cc(Cl)ccc4OCC(C)C)n3)[nH]c12
- Inhibition (Plasmodium falciparum [1]): 100%
- Inhibition (Plasmodium falciparum [2]): 33%
- Inhibition (HepG2): 9%

SMILES: O=C(Nc1ccccc1)N1CCC(CN2CCOC(c3ccccc3)(c3ccccc3)C2)CC1
- Inhibition (Plasmodium falciparum [1]): 96%
- Inhibition (Plasmodium falciparum [2]): 98%
- Inhibition (HepG2): 10%

SMILES: CC(C)(NCc1ccc(OC(F)(F)F)cc1)c1nc(-c2ccc(Cl)c(O)c2)c(-c2ccncc2)[nH]1.Cl
- Inhibition (Plasmodium falciparum [1]): 94%
- Inhibition (Plasmodium falciparum [2]): 32%
- Inhibition (HepG2): 65%

SMILES: CC(O)CNc1nc2ccccc2n1CC(=O)Nc1cccc(C(=O)Nc2cccc(C(F)(F)F)c2)c1 (centres undefined)
- Inhibition (Plasmodium falciparum [1]): 99%
- Inhibition (Plasmodium falciparum [2]): 95%
- Inhibition (HepG2): 2%

SMILES: CCCCc1cc(NCC)nc(Nc2cccc(OC)c2)n1
- Inhibition (Plasmodium falciparum [1]): 97%
- Inhibition (Plasmodium falciparum [2]): 69%
- Inhibition (HepG2): 9%

SMILES: O=C1NC(=S)N/C1=C/C=C/c1ccc([N+](=O)[O-])o1
- Inhibition (Plasmodium falciparum [1]): 82%
- Inhibition (Plasmodium falciparum [2]): 30%
- Inhibition (HepG2): 7%

SMILES: CC(=O)Nc1cccc(/C=C/C(=O)N2CCC(N3CCCCC3)CC2)c1
- Inhibition (Plasmodium falciparum [1]): 96%
- Inhibition (Plasmodium falciparum [2]): 0%
- Inhibition (HepG2): 1%

SMILES: Cc1ccc(F)cc1-c1cc(N2CCCN(C(=O)c3ccc(Br)o3)CC2)ncn1
- Inhibition (Plasmodium falciparum [1]): 94%
- Inhibition (Plasmodium falciparum [2]): 91%
- Inhibition (HepG2): 0%

SMILES: COc1ccc2nccc([C@@H](O)CN3CCC(NC(=O)/C=C/c4cccc(C)c4)CC3)c2c1
- Inhibition (Plasmodium falciparum [1]): 84%
- Inhibition (Plasmodium falciparum [2]): 28%
- Inhibition (HepG2): 16%

SMILES: O=C(NCCCCCN1CCCN(C(=O)Nc2ccc(F)c(C(F)(F)F)c2)CC1)C1CC1c1ccc(Cl)c(Cl)c1 (centres undefined)
- Inhibition (Plasmodium falciparum [1]): 90%
- Inhibition (Plasmodium falciparum [2]): 1%
- Inhibition (HepG2): 61%

SMILES: Cc1cc(N[C@@H](CC(C)C)C(=O)NCCc2ccccc2)nc(NCC2CCCCC2)n1.O=C(O)C(F)(F)F
- Inhibition (Plasmodium falciparum [1]): 97%
- Inhibition (Plasmodium falciparum [2]): 65%
- Inhibition (HepG2): 19%

SMILES: COc1ccc(-c2nc(NC(=O)Cc3ccc(OC)c(OC)c3)sc2C)cc1
- Inhibition (Plasmodium falciparum [1]): 93%
- Inhibition (Plasmodium falciparum [2]): 22%
- Inhibition (HepG2): 33%

SMILES: Cc1cc(C2CCN(CCCCNC(=O)c3ccc(NC(=O)c4ccc(Cl)cc4)cc3)CC2)c(C)cc1OCc1ccncc1.Cl
- Inhibition (Plasmodium falciparum [1]): 100%
- Inhibition (Plasmodium falciparum [2]): 92%
- Inhibition (HepG2): 33%

SMILES: COc1ccc(CN2CCC(N3CCc4cc(NC(=O)c5cc(C)on5)ccc43)C2)cc1Cl (centres undefined)
- Inhibition (Plasmodium falciparum [1]): 94%
- Inhibition (Plasmodium falciparum [2]): 91%
- Inhibition (HepG2): 15%

SMILES: COc1ccccc1C1CC(c2ccc(C)cc2)=NN1C(=O)c1ccccc1 (centres undefined)
- Inhibition (Plasmodium falciparum [1]): 98%
- Inhibition (Plasmodium falciparum [2]): 45%
- Inhibition (HepG2): 37%

SMILES: Cc1cccc2nc(-c3ccc(-c4ccc(CN5CCOCC5)cc4)cc3)[nH]c12.O=C(O)C(F)(F)F
- Inhibition (Plasmodium falciparum [1]): 92%
- Inhibition (Plasmodium falciparum [2]): 86%
- Inhibition (HepG2): 29%

SMILES: OCCN1CCN(C(=S)Nc2ccccc2)CC1
- Inhibition (Plasmodium falciparum [1]): 97%
- Inhibition (Plasmodium falciparum [2]): 7%
- Inhibition (HepG2): 6%

SMILES: CCCC(C(CC1CCC(C)CC1)C(=O)NC(CCCNc1ncccn1)C(=O)Nc1nccs1)N(O)C=O (centres undefined)
- Inhibition (Plasmodium falciparum [1]): 98%
- Inhibition (Plasmodium falciparum [2]): 98%
- Inhibition (HepG2): 10%

SMILES: Cc1cccc2nc(-c3ccc(-c4cccc(NC(=O)Nc5ccc(F)c(F)c5F)c4)cc3)[nH]c12
- Inhibition (Plasmodium falciparum [1]): 100%
- Inhibition (Plasmodium falciparum [2]): 89%
- Inhibition (HepG2): 40%

SMILES: COc1ccc(-c2cccc(NC(=O)c3cccc(C#N)c3)c2)cc1CN1CCC(O)CC1.O=C(O)C(F)(F)F
- Inhibition (Plasmodium falciparum [1]): 97%
- Inhibition (Plasmodium falciparum [2]): 13%
- Inhibition (HepG2): 30%

SMILES: Fc1ccc(C(OCC2CCCN(Cc3cccc4cccnc34)C2)c2ccc(F)cc2)cc1 (centres undefined)
- Inhibition (Plasmodium falciparum [1]): 98%
- Inhibition (Plasmodium falciparum [2]): 97%
- Inhibition (HepG2): 21%

SMILES: Cc1cccc2nc(-c3cccc(-c4cccc(CN5CCCC5CN)c4)c3)[nH]c12.O=C(O)C(F)(F)F (centres undefined)
- Inhibition (Plasmodium falciparum [1]): 100%
- Inhibition (Plasmodium falciparum [2]): 72%
- Inhibition (HepG2): 15%

SMILES: CC(=O)c1sc2ccccc2c1O
- Inhibition (Plasmodium falciparum [1]): 91%
- Inhibition (Plasmodium falciparum [2]): 0%
- Inhibition (HepG2): 14%

SMILES: CC(C)(C)c1ccc(CN2CCC(NC(=O)c3ccc(-c4cccc(C(F)(F)F)c4)s3)CC2)cc1.O=C(O)C(F)(F)F
- Inhibition (Plasmodium falciparum [1]): 100%
- Inhibition (Plasmodium falciparum [2]): 96%
- Inhibition (HepG2): 97%

SMILES: O=C(CCN1CCCCC1)Nc1ccc(Nc2nccc(NCC(O)c3ccccc3)n2)cc1 (centres undefined)
- Inhibition (Plasmodium falciparum [1]): 100%
- Inhibition (Plasmodium falciparum [2]): 60%
- Inhibition (HepG2): 18%

SMILES: Oc1ccc(-c2nc3c4cc(I)ccc4c4ccc(I)cc4c3[nH]2)cc1
- Inhibition (Plasmodium falciparum [1]): 98%
- Inhibition (Plasmodium falciparum [2]): 51%
- Inhibition (HepG2): 0%

SMILES: CCN(CCN(C)C)Cc1ccc(-c2ccc(NS(=O)(=O)c3cccc4cccnc34)cc2)cc1.O=C(O)C(F)(F)F
- Inhibition (Plasmodium falciparum [1]): 91%
- Inhibition (Plasmodium falciparum [2]): 57%
- Inhibition (HepG2): 16%

SMILES: O=C(Nc1cccc(-c2nn3ccccc3c2-c2ccnc(Nc3ccc(NCCCN4CCOCC4)c(F)c3)n2)c1)c1c(F)cccc1F
- Inhibition (Plasmodium falciparum [1]): 100%
- Inhibition (Plasmodium falciparum [2]): 97%
- Inhibition (HepG2): 86%

SMILES: CCOC(=O)[C@H](Cc1cccc2ccccc12)NC(=O)[C@H](CCC(=O)OC(C)(C)C)NC(=O)c1ccc(N(C)Cc2cnc3nc(N)nc(N)c3n2)cc1
- Inhibition (Plasmodium falciparum [1]): 93%
- Inhibition (Plasmodium falciparum [2]): 96%
- Inhibition (HepG2): 66%

SMILES: O=S(=O)(c1c(Cl)cc(Cl)cc1Cl)N1CCCCC(c2ccc(C(F)(F)F)cc2)=N1
- Inhibition (Plasmodium falciparum [1]): 98%
- Inhibition (Plasmodium falciparum [2]): 99%
- Inhibition (HepG2): 6%

SMILES: CCN(CC)CCN(Cc1ccc(-c2ccc(C(F)(F)F)cc2)cc1)C(=O)c1ccc(-c2ccc(NC(=O)OC)cc2C)cc1
- Inhibition (Plasmodium falciparum [1]): 93%
- Inhibition (Plasmodium falciparum [2]): 42%
- Inhibition (HepG2): 66%

SMILES: O=C(O)C(F)(F)F.O=c1ccc2ccc(F)c3c2n1CC3CN1CCC(NCc2ccc(-c3cccc(Cl)c3)nc2)CC1 (centres undefined)
- Inhibition (Plasmodium falciparum [1]): 96%
- Inhibition (Plasmodium falciparum [2]): 33%
- Inhibition (HepG2): 16%

SMILES: COc1ccccc1CNC(=O)c1ccc(N2CCN(c3ccncc3)CC2)cn1.O=C(O)C(F)(F)F
- Inhibition (Plasmodium falciparum [1]): 96%
- Inhibition (Plasmodium falciparum [2]): 17%
- Inhibition (HepG2): 16%

SMILES: CCC[C@@H]([C@@H](CC(C)C)C(=O)N[C@@H](CCCCNC(=O)c1ccccn1)C(=O)Nc1nccs1)N(O)C=O
- Inhibition (Plasmodium falciparum [1]): 100%
- Inhibition (Plasmodium falciparum [2]): 100%
- Inhibition (HepG2): 0%

SMILES: CCc1cc(N2CCN(c3ccccc3F)CC2)nc(SCc2ccc(C(=O)NC3CC3)o2)n1
- Inhibition (Plasmodium falciparum [1]): 90%
- Inhibition (Plasmodium falciparum [2]): 94%
- Inhibition (HepG2): 9%

SMILES: Cc1cc2c(cc1C(F)(F)F)N(C(=O)Nc1cc(C(=O)NCCN(C)C)cc(C(F)(F)F)c1)CC2
- Inhibition (Plasmodium falciparum [1]): 100%
- Inhibition (Plasmodium falciparum [2]): 50%
- Inhibition (HepG2): 19%

SMILES: Cc1cc(N(C)C)nc(Nc2ccc(NC(=O)Nc3ccccc3)cc2)n1
- Inhibition (Plasmodium falciparum [1]): 100%
- Inhibition (Plasmodium falciparum [2]): 100%
- Inhibition (HepG2): 10%

SMILES: O=[N+]([O-])c1cccc(-c2ccc(C=NNc3cc(N4CCCC4)nc(N4CCCC4)n3)o2)c1
- Inhibition (Plasmodium falciparum [1]): 100%
- Inhibition (Plasmodium falciparum [2]): 67%
- Inhibition (HepG2): 0%

SMILES: O=C(O)C(F)(F)F.c1cc(CN2CCN(c3ccncc3)CC2)cc(-c2ccc(-c3nc4ccccc4[nH]3)cc2)c1
- Inhibition (Plasmodium falciparum [1]): 100%
- Inhibition (Plasmodium falciparum [2]): 100%
- Inhibition (HepG2): 60%
